How the values were obtained:
Assay in all cases: DAPPL (digital affinity profiling via proximity ligation, sequencing); 10 mM Tris-HCl pH 7.5, 50 mM NaCl, 1 mM DTT, 4% glycerol, room temperature, 30 min; GST-TFs on glutathione beads, 16-mer random dsDNA library, 0.1% formaldehyde crosslink after washing; high values mean tight binding
Details in all cases: protein: recombinant; tags: N-terminal GST; dsDNA, one strand shown
ELK1 = target: T1, ELK1 (Homo sapiens, UniProt P19419 1-428)
T1 sequence: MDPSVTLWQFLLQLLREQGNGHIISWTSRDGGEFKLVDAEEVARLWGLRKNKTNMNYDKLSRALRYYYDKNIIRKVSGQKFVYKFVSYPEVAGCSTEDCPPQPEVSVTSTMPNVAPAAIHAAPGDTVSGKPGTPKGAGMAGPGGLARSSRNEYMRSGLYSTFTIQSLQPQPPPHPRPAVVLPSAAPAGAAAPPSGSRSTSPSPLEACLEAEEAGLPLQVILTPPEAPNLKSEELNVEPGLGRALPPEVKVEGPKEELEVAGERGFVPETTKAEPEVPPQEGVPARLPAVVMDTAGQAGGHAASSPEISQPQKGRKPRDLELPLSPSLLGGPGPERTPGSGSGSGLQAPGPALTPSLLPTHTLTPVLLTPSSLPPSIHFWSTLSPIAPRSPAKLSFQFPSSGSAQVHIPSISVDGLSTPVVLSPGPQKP
Procedure, shortened: (§1)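 Human transcription factors fused to GST were expressed in yeast, captured on glutathione beads, given DNA barcodes and pooled with a GST-only negative control. Pools were incubated with 200 nmole of a 16-mer random double-stranded DNA library in Tris/NaCl/DTT/glycerol buffer at room temperature for 30 min. They were then washed, crosslinked with 0.1% formaldehyde, proximity-ligated (BsaI/T4 ligase, 1 h, 37 °C), PCR-amplified and sequenced on an Illumina NextSeq500. Binding signal is each 6-mer's read frequency for a factor divided by its frequency for the GST control.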

GABPA = target: T2, GABPA (Homo sapiens, UniProt Q06546 1-454)
T2 sequence: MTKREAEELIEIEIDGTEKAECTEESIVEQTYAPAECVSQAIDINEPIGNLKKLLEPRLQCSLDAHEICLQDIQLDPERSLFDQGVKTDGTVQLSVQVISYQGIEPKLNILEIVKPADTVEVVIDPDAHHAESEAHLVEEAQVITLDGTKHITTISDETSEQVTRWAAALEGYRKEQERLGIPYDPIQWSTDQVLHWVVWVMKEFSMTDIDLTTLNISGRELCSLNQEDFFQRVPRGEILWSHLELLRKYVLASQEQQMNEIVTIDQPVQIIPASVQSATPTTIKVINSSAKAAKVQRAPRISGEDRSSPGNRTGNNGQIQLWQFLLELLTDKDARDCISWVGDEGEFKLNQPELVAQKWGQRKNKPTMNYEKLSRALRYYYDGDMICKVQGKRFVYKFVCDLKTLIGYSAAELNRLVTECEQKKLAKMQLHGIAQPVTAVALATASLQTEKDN
Procedure, shortened: as §1

ELF1 = ELF1 (Homo sapiens, UniProt P32519 1-619)
Chain of ELF1 (P32519 whole entry): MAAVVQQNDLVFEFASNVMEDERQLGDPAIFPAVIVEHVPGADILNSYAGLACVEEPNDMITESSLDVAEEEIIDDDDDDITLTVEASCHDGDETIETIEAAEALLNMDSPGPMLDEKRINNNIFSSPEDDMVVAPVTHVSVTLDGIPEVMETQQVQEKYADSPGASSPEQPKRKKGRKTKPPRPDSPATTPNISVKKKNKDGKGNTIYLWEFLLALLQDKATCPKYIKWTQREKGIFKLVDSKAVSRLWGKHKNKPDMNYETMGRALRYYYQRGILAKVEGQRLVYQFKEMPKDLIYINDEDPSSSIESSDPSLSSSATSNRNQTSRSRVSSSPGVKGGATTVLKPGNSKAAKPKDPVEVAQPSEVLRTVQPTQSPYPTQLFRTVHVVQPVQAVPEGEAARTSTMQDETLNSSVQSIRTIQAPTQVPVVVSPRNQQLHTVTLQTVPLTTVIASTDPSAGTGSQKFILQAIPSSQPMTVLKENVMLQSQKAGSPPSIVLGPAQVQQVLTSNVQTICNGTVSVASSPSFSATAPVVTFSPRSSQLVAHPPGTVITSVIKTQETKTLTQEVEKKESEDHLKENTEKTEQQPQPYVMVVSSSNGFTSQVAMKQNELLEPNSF
Procedure, shortened: as §1

EHF = target: T3, EHF (Homo sapiens, UniProt Q9NZC4 1-300)
T3 sequence: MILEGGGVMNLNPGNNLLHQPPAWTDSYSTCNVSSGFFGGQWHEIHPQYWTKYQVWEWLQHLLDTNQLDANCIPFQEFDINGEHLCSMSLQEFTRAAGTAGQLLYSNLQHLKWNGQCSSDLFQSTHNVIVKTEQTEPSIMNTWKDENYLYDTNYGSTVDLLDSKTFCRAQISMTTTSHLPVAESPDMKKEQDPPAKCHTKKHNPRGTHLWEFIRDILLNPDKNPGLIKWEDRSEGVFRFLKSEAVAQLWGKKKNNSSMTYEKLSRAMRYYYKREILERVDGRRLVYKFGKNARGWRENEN
Procedure, shortened: as §1

SPIB = SPIB (Homo sapiens, UniProt Q01892 1-262)
Chain of SPIB (Q01892 whole entry): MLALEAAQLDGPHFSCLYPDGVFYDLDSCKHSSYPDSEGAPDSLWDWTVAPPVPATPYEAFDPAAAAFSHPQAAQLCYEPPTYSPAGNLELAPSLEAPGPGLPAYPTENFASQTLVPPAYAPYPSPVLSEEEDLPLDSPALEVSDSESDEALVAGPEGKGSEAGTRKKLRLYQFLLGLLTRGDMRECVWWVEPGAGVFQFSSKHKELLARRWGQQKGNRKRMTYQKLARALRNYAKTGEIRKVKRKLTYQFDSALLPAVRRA
Procedure, shortened: as §1

FEV = target: T4, FEV (Homo sapiens, UniProt Q99581 1-238)
T4 sequence: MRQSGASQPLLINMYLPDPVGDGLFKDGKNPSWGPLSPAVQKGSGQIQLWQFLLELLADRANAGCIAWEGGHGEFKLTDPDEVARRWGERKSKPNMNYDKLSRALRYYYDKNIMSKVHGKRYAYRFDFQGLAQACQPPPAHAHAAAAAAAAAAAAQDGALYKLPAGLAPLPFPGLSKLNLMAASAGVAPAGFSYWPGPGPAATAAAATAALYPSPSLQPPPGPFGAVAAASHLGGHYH
Procedure, shortened: as §1

ETV5 = ETV5 (Homo sapiens, UniProt P41161 1-510)
Chain of ETV5 (P41161 whole entry): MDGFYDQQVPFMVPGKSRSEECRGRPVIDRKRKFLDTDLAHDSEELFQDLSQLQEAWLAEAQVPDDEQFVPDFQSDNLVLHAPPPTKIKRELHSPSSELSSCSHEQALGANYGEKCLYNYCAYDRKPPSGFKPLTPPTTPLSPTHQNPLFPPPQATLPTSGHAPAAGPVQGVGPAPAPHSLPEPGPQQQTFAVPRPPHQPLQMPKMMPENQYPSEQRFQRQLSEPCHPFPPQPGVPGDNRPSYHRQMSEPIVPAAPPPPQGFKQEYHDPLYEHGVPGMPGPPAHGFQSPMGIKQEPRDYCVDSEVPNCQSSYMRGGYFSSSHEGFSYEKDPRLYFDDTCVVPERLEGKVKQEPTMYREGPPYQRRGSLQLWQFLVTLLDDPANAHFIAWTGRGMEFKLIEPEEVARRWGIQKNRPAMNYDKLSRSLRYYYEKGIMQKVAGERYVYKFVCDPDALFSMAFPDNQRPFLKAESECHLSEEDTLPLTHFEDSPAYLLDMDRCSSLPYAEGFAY
Procedure, shortened: as §1

ELF4 = ELF4 (Homo sapiens, UniProt Q99607 1-663)
Chain of ELF4 (Q99607 whole entry): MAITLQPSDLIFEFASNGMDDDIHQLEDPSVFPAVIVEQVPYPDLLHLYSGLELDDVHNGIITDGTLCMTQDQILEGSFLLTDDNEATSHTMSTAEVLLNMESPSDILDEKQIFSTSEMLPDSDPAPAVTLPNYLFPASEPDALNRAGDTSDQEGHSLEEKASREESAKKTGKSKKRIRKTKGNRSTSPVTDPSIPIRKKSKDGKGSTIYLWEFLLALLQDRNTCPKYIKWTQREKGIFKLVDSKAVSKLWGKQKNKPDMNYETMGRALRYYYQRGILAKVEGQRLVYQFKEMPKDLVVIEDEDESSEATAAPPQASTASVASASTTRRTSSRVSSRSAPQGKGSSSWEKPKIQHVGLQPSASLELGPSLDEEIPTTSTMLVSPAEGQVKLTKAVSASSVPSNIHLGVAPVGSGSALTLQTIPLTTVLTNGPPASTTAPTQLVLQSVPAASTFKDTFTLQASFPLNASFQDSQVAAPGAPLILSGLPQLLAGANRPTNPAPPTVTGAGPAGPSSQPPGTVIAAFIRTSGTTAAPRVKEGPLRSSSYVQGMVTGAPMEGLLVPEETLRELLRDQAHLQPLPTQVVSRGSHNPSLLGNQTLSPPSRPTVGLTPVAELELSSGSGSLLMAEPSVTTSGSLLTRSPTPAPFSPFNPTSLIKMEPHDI
Procedure, shortened: as §1

ELK4 = target: T5, ELK4 (Homo sapiens, UniProt P28324-2 1-405)
T5 sequence: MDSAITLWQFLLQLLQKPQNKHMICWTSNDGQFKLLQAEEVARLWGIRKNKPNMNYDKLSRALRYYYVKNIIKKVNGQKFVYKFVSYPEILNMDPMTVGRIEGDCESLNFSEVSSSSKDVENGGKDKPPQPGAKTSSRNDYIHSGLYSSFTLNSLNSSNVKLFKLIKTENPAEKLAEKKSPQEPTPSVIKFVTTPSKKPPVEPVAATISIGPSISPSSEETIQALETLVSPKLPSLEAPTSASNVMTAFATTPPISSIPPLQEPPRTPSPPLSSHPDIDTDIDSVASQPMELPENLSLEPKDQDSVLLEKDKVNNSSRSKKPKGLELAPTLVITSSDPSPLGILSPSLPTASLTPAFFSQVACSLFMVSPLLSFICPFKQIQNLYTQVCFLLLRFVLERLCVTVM
Procedure, shortened: as §1

ETV2 = target: T6, ETV2 (Homo sapiens, UniProt O00321 1-342)
T6 sequence: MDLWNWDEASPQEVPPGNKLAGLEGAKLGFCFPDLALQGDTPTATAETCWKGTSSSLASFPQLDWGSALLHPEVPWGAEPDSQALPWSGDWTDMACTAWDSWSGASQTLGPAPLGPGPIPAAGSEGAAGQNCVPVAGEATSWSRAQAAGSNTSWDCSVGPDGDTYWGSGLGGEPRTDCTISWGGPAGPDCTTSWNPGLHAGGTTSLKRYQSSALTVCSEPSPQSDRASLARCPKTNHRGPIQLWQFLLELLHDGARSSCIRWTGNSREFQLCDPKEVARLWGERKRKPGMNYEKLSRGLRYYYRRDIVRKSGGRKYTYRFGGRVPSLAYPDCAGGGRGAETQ
Procedure, shortened: as §1

ELF3 = target: T7, ELF3 (Homo sapiens, UniProt P78545 1-371)
T7 sequence: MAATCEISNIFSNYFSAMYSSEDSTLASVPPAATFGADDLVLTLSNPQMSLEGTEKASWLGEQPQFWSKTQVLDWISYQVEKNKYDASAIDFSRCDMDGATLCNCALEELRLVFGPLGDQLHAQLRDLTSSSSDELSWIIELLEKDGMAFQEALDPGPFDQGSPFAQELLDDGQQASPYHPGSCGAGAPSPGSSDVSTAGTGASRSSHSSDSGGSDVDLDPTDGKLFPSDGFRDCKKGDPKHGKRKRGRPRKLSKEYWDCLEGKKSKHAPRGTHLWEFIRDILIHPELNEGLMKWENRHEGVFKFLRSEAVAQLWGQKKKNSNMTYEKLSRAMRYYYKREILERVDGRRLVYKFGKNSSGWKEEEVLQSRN
Procedure, shortened: as §1

ETV1 = ETV1 (Homo sapiens, UniProt P50549 1-477)
Chain of ETV1 (P50549 whole entry): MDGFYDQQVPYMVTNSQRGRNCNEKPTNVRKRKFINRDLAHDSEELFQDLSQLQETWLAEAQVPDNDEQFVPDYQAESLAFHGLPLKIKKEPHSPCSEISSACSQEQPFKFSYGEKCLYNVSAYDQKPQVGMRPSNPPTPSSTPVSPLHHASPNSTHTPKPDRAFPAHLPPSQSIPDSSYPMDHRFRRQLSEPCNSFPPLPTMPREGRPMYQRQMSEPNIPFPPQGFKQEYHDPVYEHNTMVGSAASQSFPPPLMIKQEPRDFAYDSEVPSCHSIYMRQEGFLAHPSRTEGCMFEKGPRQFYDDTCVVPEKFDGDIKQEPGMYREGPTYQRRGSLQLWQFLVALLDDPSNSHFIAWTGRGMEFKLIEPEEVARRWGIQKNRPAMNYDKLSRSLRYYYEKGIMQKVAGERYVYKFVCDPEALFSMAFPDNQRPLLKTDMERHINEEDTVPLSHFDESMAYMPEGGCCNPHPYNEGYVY
Procedure, shortened: as §1

ERF = target: T8, ERF (Homo sapiens, UniProt P50548 1-548)
T8 sequence: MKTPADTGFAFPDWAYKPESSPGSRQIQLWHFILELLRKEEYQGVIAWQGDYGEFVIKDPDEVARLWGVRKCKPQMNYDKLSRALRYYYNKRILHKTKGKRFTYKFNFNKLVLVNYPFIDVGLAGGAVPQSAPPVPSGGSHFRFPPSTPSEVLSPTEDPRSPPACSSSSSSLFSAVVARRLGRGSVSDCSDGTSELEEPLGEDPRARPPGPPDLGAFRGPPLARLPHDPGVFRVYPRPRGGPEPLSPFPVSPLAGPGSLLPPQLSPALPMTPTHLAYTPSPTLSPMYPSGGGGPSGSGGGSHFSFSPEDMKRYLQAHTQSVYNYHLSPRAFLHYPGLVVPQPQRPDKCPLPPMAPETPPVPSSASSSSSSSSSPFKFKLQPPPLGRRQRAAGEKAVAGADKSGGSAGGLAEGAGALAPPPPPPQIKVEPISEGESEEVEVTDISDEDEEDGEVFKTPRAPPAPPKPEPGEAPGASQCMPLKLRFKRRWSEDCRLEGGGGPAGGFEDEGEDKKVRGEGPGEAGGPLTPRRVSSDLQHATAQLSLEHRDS
Procedure, shortened: as §1

ETS2 = target: T9, ETS2 (Homo sapiens, UniProt P15036 1-469)
T9 sequence: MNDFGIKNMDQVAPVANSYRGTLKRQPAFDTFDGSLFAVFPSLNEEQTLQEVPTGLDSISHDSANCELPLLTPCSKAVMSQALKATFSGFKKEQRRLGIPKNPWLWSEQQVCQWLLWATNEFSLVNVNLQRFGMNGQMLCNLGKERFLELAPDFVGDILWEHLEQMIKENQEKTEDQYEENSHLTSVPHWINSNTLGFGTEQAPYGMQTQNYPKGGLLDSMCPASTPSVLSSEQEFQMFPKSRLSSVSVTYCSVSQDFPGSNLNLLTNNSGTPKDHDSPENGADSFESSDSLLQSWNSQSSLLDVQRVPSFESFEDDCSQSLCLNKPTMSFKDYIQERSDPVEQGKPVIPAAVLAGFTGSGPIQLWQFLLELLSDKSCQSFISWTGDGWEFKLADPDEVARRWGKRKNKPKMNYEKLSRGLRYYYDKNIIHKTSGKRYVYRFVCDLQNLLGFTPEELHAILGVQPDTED
Procedure, shortened: as §1

ETV3 = target: T10, ETV3 (Homo sapiens, UniProt P41162-2 1-143)
T10 sequence: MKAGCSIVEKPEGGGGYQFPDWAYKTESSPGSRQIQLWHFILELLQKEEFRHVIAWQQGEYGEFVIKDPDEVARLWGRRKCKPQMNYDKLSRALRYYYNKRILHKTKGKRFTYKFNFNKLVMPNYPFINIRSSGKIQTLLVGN
Procedure, shortened: as §1

ETV6 = ETV6 (Homo sapiens, UniProt P41212 1-452)
Chain of ETV6 (P41212 whole entry): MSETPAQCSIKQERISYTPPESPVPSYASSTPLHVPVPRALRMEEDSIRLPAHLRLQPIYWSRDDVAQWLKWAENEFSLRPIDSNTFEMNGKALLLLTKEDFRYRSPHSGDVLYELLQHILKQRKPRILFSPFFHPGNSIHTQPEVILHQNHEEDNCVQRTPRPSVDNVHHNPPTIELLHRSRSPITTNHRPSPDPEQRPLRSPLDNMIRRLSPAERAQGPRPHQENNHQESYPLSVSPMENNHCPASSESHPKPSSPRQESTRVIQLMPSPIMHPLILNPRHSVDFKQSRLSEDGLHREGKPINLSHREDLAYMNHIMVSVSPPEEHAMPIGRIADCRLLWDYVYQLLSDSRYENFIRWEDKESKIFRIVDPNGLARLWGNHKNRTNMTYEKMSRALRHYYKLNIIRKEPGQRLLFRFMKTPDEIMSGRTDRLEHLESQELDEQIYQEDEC
Procedure, shortened: as §1

## AGCAAA
ELK1
  binding signal: 1.04 fold enrichment (6-mer frequency, TF over GST control)
GABPA
  binding signal: 1.06 fold enrichment (6-mer frequency, TF over GST control)
ELF1
  binding signal: 1.07 fold enrichment (6-mer frequency, TF over GST control)
EHF
  binding signal: 1.03 fold enrichment (6-mer frequency, TF over GST control)
SPIB
  binding signal: 1.04 fold enrichment (6-mer frequency, TF over GST control)
FEV
  binding signal: 1.02 fold enrichment (6-mer frequency, TF over GST control)
ETV5
  binding signal: 1.07 fold enrichment (6-mer frequency, TF over GST control)
ELF4
  binding signal: 1.05 fold enrichment (6-mer frequency, TF over GST control)
ELK4
  binding signal: 1.05 fold enrichment (6-mer frequency, TF over GST control)
ETV2
  binding signal: 1.17 fold enrichment (6-mer frequency, TF over GST control)
ELF3
  binding signal: 1.21 fold enrichment (6-mer frequency, TF over GST control)
ETV1
  binding signal: 1.09 fold enrichment (6-mer frequency, TF over GST control)
ERF
  binding signal: 1.05 fold enrichment (6-mer frequency, TF over GST control)
ETS2
  binding signal: 1.02 fold enrichment (6-mer frequency, TF over GST control)
ETV3
  binding signal: 1.06 fold enrichment (6-mer frequency, TF over GST control)
ETV6
  binding signal: 1.05 fold enrichment (6-mer frequency, TF over GST control)
